Measured values: the supplement of paper PMC11732987, “Enantioselective OTUD7B fragment discovery through chemoproteomics screening and high-throughput optimisation” (Communications Chemistry, 2025)

What was measured:
Assay in all cases: log2 ratio of Biotin-Ahx-Ub-VS probe labelling (fragment/DMSO); higher = less target engagement (more negative = stronger competition), active = hit call of the paper (q ≤ 0.05, log2 ratio ≤ -1)
Conditions in all cases: compound concentration: 200 uM; treatment time: 3 h
USP19 = target: T1, USP19 (UniProt O94966)
T1 sequence (whole entry): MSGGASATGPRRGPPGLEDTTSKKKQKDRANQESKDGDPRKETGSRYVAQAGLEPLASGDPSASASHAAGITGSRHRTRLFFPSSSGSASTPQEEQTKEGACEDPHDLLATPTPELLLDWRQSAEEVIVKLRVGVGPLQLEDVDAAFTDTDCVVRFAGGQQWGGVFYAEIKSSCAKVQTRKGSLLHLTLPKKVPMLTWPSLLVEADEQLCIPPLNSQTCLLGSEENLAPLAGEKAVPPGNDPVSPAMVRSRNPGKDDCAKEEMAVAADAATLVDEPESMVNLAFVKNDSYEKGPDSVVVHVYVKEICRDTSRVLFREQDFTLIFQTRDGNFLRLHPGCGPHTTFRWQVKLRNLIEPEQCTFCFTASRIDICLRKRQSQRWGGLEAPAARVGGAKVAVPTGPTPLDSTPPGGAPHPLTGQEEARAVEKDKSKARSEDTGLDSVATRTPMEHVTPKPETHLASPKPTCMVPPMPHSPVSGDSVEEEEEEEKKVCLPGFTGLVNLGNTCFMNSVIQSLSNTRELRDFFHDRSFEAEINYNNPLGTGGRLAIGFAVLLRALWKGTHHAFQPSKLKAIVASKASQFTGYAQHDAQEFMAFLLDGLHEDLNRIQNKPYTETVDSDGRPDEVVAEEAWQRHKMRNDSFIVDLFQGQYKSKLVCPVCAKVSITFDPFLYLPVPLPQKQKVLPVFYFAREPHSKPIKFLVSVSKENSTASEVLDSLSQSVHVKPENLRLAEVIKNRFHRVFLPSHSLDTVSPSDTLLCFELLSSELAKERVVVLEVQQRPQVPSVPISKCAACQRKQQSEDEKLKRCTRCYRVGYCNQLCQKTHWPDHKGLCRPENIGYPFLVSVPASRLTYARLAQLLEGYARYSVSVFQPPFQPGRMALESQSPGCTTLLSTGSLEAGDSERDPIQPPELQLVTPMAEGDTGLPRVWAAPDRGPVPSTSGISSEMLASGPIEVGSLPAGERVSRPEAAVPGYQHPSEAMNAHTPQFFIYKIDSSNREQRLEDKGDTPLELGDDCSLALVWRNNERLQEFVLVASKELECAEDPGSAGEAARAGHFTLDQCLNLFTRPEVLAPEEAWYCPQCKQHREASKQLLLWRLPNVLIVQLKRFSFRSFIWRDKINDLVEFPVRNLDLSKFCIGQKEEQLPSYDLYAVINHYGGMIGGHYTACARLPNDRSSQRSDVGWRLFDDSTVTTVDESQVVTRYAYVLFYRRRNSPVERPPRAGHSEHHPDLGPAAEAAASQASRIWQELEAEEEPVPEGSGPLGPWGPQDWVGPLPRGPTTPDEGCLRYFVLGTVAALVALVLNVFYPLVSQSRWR
Procedure, shortened: (§1)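 Each value is an average log2 ratio of fragment to vehicle, tested by unpaired t-test. The underlying Spectronaut label-free quantities were global-median-normalised, and only proteins with ≥2 unique peptides were included. Triplicate HEK293T lysate samples (495 µg) were exposed to fragment at 200 µM or vehicle for 3 h, then to Biotin-Ahx-Ub-VS at 0.5 µM final for 1 h, before NeutrAvidin enrichment of labelled DUBs, LysC and trypsin digestion, and diaPASEF LC-MS/MS.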

USP24 = USP24 (UniProt Q9UPU5)
Chain of USP24 (Q9UPU5 whole entry): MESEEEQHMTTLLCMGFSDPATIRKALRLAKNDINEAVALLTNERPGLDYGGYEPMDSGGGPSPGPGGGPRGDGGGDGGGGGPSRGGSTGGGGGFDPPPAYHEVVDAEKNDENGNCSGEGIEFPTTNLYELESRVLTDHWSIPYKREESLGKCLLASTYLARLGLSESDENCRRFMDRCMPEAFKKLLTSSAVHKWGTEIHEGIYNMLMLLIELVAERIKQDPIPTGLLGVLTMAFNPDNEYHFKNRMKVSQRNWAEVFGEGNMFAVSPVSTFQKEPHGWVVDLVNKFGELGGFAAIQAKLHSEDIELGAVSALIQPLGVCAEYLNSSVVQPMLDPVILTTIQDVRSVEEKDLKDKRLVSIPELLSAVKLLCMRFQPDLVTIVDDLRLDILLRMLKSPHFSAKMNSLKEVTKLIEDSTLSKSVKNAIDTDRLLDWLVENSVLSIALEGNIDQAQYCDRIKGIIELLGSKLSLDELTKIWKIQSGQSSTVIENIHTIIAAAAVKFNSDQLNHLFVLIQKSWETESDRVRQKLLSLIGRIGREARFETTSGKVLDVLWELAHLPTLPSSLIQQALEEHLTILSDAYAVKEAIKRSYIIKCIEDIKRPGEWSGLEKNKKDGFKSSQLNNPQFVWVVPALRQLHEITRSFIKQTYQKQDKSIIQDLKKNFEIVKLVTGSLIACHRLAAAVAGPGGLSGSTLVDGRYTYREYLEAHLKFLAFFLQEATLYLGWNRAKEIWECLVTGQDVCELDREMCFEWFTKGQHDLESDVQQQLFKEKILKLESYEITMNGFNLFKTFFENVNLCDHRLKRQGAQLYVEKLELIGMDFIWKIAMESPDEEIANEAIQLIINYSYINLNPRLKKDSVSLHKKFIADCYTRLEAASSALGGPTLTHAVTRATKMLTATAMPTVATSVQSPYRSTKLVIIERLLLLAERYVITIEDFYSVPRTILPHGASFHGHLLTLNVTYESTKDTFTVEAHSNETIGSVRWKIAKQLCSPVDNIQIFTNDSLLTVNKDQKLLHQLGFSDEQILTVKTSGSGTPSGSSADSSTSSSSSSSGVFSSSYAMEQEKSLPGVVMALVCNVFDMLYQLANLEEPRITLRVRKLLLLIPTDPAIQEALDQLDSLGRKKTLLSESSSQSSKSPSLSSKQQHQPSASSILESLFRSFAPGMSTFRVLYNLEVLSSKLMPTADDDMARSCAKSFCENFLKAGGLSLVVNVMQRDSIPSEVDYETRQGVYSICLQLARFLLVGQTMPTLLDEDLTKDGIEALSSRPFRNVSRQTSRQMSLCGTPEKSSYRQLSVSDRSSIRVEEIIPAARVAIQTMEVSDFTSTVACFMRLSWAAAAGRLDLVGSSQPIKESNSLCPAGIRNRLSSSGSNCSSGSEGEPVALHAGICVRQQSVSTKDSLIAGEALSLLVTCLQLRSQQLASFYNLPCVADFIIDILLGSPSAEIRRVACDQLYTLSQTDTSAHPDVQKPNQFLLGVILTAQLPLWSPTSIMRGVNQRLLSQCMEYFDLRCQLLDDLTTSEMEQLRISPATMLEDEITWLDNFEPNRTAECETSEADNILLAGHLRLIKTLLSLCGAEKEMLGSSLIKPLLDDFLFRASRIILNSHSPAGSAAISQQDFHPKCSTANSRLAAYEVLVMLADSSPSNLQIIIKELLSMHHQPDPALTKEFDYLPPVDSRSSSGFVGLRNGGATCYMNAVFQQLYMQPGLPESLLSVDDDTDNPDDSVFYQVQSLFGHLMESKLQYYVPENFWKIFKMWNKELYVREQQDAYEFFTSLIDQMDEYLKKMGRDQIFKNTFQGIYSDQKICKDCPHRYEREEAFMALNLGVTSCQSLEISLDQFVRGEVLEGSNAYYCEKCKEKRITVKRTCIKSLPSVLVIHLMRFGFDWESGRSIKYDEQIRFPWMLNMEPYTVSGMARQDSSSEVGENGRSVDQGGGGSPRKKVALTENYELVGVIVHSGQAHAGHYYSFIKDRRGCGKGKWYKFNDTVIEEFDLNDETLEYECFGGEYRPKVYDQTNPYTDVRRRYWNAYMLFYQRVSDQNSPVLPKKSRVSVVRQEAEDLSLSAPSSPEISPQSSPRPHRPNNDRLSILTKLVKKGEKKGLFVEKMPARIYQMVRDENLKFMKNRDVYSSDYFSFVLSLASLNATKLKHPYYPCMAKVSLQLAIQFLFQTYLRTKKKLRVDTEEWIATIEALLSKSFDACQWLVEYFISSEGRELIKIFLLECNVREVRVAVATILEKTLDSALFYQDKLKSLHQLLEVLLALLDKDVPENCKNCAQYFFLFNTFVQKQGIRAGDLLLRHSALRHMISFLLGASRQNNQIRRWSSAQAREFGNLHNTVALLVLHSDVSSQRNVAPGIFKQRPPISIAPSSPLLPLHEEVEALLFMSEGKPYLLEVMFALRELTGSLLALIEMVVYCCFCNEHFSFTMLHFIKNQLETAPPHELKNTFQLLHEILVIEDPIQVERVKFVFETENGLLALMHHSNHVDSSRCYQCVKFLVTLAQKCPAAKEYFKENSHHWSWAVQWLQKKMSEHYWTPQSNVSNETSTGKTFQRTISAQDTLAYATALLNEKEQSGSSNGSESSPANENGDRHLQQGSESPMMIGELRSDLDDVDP
Procedure, shortened: as §1

USP25 = target: T2, USP25 (UniProt Q9UHP3)
T2 sequence (whole entry): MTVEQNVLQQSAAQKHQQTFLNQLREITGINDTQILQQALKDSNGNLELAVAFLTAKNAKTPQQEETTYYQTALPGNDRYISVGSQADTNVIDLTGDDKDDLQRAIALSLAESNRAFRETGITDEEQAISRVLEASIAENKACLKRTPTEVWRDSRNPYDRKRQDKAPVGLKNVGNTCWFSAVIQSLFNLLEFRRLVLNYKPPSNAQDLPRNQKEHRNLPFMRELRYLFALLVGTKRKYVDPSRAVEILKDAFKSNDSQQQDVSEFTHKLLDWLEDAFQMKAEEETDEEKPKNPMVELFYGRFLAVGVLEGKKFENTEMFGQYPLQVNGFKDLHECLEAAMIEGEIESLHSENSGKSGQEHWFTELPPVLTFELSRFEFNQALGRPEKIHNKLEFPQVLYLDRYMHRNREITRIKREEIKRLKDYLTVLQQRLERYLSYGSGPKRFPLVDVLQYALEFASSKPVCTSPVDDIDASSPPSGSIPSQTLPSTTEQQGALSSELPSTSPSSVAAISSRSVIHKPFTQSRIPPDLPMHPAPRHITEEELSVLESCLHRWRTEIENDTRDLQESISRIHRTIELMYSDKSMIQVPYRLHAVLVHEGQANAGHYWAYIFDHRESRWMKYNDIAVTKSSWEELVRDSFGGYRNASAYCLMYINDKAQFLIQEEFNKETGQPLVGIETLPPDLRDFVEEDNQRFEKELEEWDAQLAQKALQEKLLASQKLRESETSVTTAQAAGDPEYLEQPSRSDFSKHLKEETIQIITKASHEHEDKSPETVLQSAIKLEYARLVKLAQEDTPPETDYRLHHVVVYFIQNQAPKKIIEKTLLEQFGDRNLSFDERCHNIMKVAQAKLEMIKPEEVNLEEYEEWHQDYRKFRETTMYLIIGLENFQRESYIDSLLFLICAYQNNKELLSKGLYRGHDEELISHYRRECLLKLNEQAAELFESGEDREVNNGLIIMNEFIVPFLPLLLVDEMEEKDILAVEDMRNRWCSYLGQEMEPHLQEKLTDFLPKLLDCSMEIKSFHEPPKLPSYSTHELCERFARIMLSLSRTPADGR
Procedure, shortened: as §1

USP28 = target: T3, USP28 (UniProt Q96RU2)
T3 sequence (whole entry): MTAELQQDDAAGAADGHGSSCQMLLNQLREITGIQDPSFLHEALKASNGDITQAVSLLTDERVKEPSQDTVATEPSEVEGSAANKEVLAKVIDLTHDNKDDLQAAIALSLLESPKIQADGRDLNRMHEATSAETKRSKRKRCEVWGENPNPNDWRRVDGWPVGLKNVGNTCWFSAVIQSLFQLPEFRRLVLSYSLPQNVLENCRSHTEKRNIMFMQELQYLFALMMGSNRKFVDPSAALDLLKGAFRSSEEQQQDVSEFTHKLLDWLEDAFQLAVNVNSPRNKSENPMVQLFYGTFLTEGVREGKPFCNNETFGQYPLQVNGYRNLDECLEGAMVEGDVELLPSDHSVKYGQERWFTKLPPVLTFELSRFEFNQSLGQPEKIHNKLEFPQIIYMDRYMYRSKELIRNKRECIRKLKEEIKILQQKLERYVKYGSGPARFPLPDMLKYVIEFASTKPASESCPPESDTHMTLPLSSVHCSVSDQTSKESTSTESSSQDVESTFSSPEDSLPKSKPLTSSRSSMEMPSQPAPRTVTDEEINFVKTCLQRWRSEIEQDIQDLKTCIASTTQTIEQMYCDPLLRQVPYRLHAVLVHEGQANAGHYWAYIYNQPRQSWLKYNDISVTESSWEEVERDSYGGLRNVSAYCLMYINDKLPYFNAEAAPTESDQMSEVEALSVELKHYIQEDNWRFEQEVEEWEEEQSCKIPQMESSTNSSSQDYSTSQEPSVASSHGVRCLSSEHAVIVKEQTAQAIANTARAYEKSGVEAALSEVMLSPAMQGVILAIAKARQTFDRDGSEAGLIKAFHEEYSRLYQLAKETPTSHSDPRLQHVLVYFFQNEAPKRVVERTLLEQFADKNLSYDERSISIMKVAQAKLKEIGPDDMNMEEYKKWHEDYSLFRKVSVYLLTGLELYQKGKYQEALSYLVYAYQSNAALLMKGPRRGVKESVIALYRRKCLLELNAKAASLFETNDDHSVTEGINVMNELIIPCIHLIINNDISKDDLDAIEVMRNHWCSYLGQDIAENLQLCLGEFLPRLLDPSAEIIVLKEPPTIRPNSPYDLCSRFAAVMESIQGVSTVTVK
Procedure, shortened: as §1

Measured: log2 ratio of Biotin-Ahx-Ub-VS probe labelling

Cc1ccc(-c2nnc(C)[nH]2)c(NC(=O)CCl)c1
inactive: USP19 0.0362 | USP24 -0.204 | USP25 -0.734 | USP28 -0.643
